According to PubChem BioAssay (Tox21):
Records with an inconclusive call do not appear. Calls of active or inactive are those of the source. Unless noted, calls come from the whole dose curve; as a rule, active = well fitted curve in the direction sought with a large enough effect in the repeat runs; inconclusive = weak or mixed curves; inactive = no such curve, though single readings can be large; an effect the other way counts as inactive or inconclusive.

Assays:
[1] = qHTS assay to identify small molecule agonists of the androgen receptor (AR) signaling pathway in the presence of an antagonist - cell viability counter screen (AID 1259379); note: nearly all actives have a fitted effect of over 25% in size; note: potency is the fitted concentration of half-maximal effect;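 for activity change, negative = cytotoxicity: MDA-kb2 human breast cancer cells carrying an MMTV luciferase reporter; series mostly up to about 92 µM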
Summary of the method: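 Cytotoxicity is assessed by CellTiter-Fluor in MDA-kb2 cells carrying an MMTV-driven luciferase reporter. Cells receive 3.0uM nilutamide plus compounds at 15 concentrations and incubate 16 hr at 37C without CO2 before fluorescence reading.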

[2] = qHTS assay to identify small molecule agonists of the estrogen receptor beta (ER-beta) signaling pathway - cell viability counter screen (AID 1259380); note: nearly all actives have a fitted effect of over 30% in size; note: potency is the fitted concentration of half-maximal effect
Summary of the method: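 Cytotoxicity is measured in parallel with the reporter screen: after 16 hr compound exposure at 37C and a 2 hr LiveBLAzer step, CellTiter-Glo is added to the same ER-beta-UAS-bla HEK293T wells and luminescence read after 30 min.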

[3] = qHTS assay to identify small molecule antagonists of the estrogen receptor beta (ER-beta) signaling pathway - cell viability counter screen (AID 1259382); note: nearly all actives have a fitted effect of over 55% in size; note: potency is the fitted concentration of half-maximal effect;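 for activity change, negative = cytotoxicity: HEK293T cells carrying ER-beta-UAS-bla reporter stimulated with estradiol; series mostly up to about 92 µM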
Summary of the method: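 Cytotoxicity counter screen multiplexed with the beta-lactamase antagonist assay: GripTite HEK293T ER-beta-bla cells were treated 16 hr with test chemicals in the presence of 1nM 17-beta-estradiol, and viability was measured by CellTiter-Glo.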

[4] = qHTS assay to identify small molecule agonists or antagonists of the thyroid stimulating hormone receptor (TSHR) signaling pathway - wild type cell line counter screen (AID 1259384; calls by dose curve)
Summary of the method: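 Counter screen in untransfected Hek293: compounds (15-point titration, triplicate) plus phosphodiesterase inhibitor Ro20-1724 added after 18 h plating; 30 min RT. Intracellular cAMP via competitive d2/cryptate immunoassay, 1 h incubation.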

[5] = molecular target: Thyrotropin receptor (Homo sapiens) (UniProt P16473); experiment: qHTS assay to identify small molecule antagonists of the thyroid stimulating hormone receptor (TSHR) signaling pathway (AID 1259385; calls by dose curve; note: nearly all actives have a fitted effect of over 20% in size; note: potency is the fitted concentration of half-maximal effect)
Summary of the method: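 Antagonist mode: compound-treated TSHR-expressing HEK293 cells were stimulated with 1.5 ng/mL TSH (final) in presence of Ro20-1724 for 30 min at RT. HTRF cAMP detection after 1 h; each compound tested at 15 concentrations, triplicate.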

[6] = qHTS assay to identify small molecule agonists of the estrogen receptor alpha (ER-alpha) signaling pathway in the presence of an antagonist - cell viability counter screen (AID 1259386);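 note: cells exposed to compounds for 22 h at 37 °C before the viability read; nearly all actives have a fitted effect of over 30% in size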; note: potency is the fitted concentration of half-maximal effect; for activity change, negative = cytotoxicity: series mostly up to about 92 µM
Summary of the method: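 Cytotoxicity was measured in parallel with the ERE-luciferase agonist screen, in the same wells. The cells were VM7Luc4E2, which endogenously express ER-alpha, and treatment was with compounds plus 10.0nM ICI-182,780 for 22hr.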

[7] = molecular target: Progesterone receptor (Homo sapiens) (UniProt P06401); experiment: qHTS assay to identify small molecule agonists of the progesterone receptor (PR) signaling pathway (AID 1346784; calls by dose curve; note: nearly all actives have a fitted effect of over 30% in size)
Summary of the method: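 PR-UAS-bla HEK 293T cells (beta-lactamase reporter under UAS) in 2% charcoal-stripped FBS, dosed with 23 nL compound after 6 hr, incubated 16hr at 37C. LiveBLAzer B/G FRET substrate added, fluorescence read after 2 hours.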

[8] = molecular target: Estrogen receptor (Homo sapiens) (UniProt P03372); experiment: qHTS assay to identify small molecule agonists of the estrogen receptor alpha (ER-alpha) signaling pathway in the presence of an antagonist (AID 1259383; calls by dose curve; note: nearly all actives have a fitted effect of over 15% in size; note: potency is the fitted concentration of half-maximal effect; for activation: top concentration of the series differs between compounds)
Summary of the method: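 Agonist-mode confirmation in the presence of the ER antagonist ICI-182,780 at 10.0nM final. Breast-derived VM7Luc4E2 reporter cells were exposed to compounds for 22hr, and ERE-driven luciferase was quantified by luminescence.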

[9] = molecular target: Androgen receptor (Homo sapiens) (UniProt P10275); experiment: qHTS assay to identify small molecule agonists of the androgen receptor (AR) signaling pathway in the presence of an antagonist (AID 1259381; calls by dose curve; note: nearly all actives have a fitted effect of over 15% in size)
Summary of the method: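 Agonist-mode confirmation screen: human MDA-kb2 cells stably expressing luciferase under an MMTV promoter bearing AR and GR response elements, co-treated with 3.0uM nilutamide (final). Luminescence measured after 16hr compound incubation.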
% is set by controls: 0 for no effect and ±100 for the full control effect.

Progesterone receptor (Homo sapiens), sequence (P06401 whole entry, looked up): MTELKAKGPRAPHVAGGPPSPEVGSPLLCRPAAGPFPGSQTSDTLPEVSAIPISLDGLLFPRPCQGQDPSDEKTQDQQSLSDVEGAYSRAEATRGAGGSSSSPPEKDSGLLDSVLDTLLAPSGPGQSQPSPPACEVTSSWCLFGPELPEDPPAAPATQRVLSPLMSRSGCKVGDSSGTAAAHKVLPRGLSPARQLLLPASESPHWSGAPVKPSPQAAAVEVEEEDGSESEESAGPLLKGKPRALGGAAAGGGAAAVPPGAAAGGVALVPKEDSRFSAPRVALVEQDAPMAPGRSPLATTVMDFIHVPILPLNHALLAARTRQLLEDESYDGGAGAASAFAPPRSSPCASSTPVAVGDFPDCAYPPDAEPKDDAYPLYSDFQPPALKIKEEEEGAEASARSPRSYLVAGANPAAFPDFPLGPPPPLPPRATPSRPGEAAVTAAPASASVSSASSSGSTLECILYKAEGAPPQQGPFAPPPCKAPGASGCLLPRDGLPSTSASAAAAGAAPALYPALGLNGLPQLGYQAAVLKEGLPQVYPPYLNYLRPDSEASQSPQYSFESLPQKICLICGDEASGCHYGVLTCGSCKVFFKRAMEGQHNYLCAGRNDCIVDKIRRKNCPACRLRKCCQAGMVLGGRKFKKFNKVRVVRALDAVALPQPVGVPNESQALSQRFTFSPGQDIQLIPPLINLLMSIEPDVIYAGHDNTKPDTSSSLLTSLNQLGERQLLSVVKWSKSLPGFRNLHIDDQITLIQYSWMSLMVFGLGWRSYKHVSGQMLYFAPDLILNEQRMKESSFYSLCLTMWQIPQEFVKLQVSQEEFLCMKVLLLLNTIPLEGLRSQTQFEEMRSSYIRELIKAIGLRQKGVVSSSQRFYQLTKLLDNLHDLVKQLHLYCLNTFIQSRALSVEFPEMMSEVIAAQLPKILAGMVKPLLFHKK
Androgen receptor (Homo sapiens), sequence (P10275 whole entry, looked up): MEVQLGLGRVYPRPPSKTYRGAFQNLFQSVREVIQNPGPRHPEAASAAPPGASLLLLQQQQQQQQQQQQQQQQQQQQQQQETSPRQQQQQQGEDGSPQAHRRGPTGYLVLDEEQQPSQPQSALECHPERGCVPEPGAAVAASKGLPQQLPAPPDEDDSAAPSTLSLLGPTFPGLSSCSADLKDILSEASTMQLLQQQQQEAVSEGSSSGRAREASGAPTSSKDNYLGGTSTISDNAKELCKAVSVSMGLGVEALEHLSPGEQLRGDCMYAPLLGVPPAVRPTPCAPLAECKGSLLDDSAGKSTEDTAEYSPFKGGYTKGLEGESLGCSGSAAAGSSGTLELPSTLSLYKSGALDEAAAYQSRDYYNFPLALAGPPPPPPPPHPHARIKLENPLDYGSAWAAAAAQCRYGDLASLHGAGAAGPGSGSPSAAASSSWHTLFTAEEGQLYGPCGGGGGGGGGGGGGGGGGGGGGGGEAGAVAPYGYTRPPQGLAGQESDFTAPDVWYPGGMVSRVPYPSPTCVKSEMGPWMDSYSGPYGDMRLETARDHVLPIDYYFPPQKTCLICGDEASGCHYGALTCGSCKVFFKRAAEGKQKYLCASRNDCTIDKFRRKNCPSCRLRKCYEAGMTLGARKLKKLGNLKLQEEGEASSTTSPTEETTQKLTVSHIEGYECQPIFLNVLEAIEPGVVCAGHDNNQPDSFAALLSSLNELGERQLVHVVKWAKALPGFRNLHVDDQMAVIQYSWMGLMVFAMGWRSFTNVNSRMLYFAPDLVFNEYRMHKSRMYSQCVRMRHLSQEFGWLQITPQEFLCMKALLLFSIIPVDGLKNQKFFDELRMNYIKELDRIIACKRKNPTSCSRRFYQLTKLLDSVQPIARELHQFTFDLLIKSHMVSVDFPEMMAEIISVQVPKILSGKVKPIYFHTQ
Estrogen receptor (Homo sapiens), sequence (P03372 whole entry, looked up): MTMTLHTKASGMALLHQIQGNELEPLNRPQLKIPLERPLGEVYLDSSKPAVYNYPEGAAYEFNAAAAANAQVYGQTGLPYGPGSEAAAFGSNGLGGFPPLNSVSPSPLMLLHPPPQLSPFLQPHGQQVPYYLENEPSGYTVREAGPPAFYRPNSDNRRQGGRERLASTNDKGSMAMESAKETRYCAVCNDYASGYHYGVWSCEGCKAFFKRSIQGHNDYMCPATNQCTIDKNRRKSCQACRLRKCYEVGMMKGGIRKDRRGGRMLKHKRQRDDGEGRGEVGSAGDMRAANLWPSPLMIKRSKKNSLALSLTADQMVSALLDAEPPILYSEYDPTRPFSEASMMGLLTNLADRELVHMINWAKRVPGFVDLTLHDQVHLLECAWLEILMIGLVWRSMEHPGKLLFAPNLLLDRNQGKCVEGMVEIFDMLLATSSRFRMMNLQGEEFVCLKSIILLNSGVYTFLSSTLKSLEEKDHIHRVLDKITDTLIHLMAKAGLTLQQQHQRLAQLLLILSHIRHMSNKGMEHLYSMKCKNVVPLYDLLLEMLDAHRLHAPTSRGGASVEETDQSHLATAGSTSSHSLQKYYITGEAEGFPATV
Thyrotropin receptor (Homo sapiens), sequence (P16473 whole entry, looked up): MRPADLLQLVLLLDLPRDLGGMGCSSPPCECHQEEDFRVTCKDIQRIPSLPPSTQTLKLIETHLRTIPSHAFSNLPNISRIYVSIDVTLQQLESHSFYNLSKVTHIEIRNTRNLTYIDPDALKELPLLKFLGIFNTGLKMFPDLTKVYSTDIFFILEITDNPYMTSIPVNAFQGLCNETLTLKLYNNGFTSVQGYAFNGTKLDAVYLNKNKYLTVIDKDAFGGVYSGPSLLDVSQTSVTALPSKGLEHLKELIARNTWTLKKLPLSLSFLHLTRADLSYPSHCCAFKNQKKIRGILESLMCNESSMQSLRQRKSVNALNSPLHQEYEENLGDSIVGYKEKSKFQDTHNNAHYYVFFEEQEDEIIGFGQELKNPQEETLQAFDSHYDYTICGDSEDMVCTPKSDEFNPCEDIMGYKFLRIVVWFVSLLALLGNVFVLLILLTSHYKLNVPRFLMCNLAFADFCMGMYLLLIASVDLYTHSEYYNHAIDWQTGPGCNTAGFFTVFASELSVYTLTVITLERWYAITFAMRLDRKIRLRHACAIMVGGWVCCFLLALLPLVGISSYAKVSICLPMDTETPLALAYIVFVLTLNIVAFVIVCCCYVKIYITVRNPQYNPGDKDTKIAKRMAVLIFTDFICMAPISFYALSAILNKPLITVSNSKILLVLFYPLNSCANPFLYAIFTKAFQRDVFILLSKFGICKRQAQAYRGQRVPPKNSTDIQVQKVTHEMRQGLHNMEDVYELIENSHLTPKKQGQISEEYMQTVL

CCC(=O)C(=O)CC
inactive: Potency [1] | Potency [2] | Potency [3] | outcome [4] | Potency [5] | Potency [6] | Potency [7]

Nc1ccc(Oc2ccc(Cl)cc2)cc1
inactive: Potency [1] | Potency [3] | Potency [8] | Potency [6]

COc1cc(/C=C/c2ccccc2)oc(=O)c1
inactive: Potency [1] | Potency [3] | Potency [8] | outcome [4] | Potency [6] | Potency [7]

O=c1oc2cc(O)ccc2c2oc3cc(O)ccc3c12
inactive: Potency [1] | Potency [3] | Potency [6] | Potency [7]
active: Potency [2] 37 µM

NC[C@H]1O[C@H](O[C@H]2[C@H](O[C@@H]3O[C@H](CO)[C@@H](O)[C@H]3O)C(O)[C@H](N)C[C@@H]2N)[C@H](N)[C@@H](O)[C@@H]1O (some centres undefined)
inactive: activity change, negative = cytotoxicity [1] 2.75% [at 8.39 µM] | activity change, negative = cytotoxicity [2] 1.6% [at 8.39 µM] | activity change, negative = cytotoxicity [3] 0.11% [at 8.39 µM] | cAMP activity change [4] -9.73% [at 8.39 µM] | activity change, negative = inhibition [5] -4.82% [at 8.39 µM] | activity change, negative = cytotoxicity [6] 3.36% [at 8.39 µM] | activation [7] 14.9% [at 8.39 µM]

Nc1nc(-c2ccccc2)cs1
inactive: Potency [1] | Potency [2] | Potency [3] | outcome [4] | Potency [5] | Potency [6] | Potency [7]

CC(C)=CCC1=C(O)c2ccccc2C(=O)C1=O
inactive: Potency [8] | Potency [7]
active: Potency [1] 43 µM | Potency [2] 1.53 µM | Potency [6] 43 µM

CCO[C@@H]1O[C@H](C(COCc2ccccc2)OCc2ccccc2)[C@H](OCc2ccccc2)[C@H]1O (some centres undefined)
inactive: Potency [1] | Potency [3] | Potency [6] | Potency [7]

O=[N+]([O-])c1ccc(O)cc1C(F)(F)F
active: Potency [1] 30.6 µM | Potency [6] 27.3 µM
inactive: Potency [2] | Potency [3] | outcome [4] | Potency [5] | Potency [7]

O=C(O)c1cc(N=Nc2ccc([N+](=O)[O-])cc2)ccc1O
inactive: Potency [8] | outcome [4] | Potency [5] | Potency [7]
active: Potency [1] 60 µM

CC1(C)CCC[C@]2(C)[C@H]3CC(=O)O[C@]3(C)CC[C@@H]12
inactive: Potency [1] | Potency [3] | Potency [8] | outcome [4] | Potency [5] | Potency [6] | Potency [7]

CC(N=C(NC#N)Nc1ccncc1)C(C)(C)C (centres undefined)
inactive: Potency [1] | Potency [2] | Potency [3] | Potency [5] | Potency [6] | Potency [7]

CNC(=O)c1ccccc1Sc1ccc2c(/C=C/c3ccccn3)n[nH]c2c1
inactive: outcome [4] | Potency [5]
active: Potency [1] 26.6 µM

Cc1ccc(C(=O)O)cc1
inactive: Potency [1] | Potency [2] | Potency [3] | Potency [5] | Potency [6] | Potency [7]

CC1(C)CCC[C@]2(C)[C@H]3CCO[C@]3(C)CC[C@@H]12
inactive: Potency [1] | Potency [2] | Potency [3] | outcome [4] | Potency [6] | Potency [7]

O=C(O)c1cc(-c2ccc(F)cc2F)ccc1O
inactive: Potency [1] | Potency [8] | Potency [6] | Potency [7]

O=C(O)CCN(C1(C(=O)NO)CCCC1)S(=O)(=O)c1ccc(Oc2ccc(F)cc2)cc1
inactive: Potency [1] | Potency [2] | Potency [3] | outcome [4] | Potency [5] | Potency [6] | Potency [7]

Nc1nc(N)nc(-c2cc(Cl)ccc2Cl)n1
inactive: Potency [1] | Potency [2] | Potency [3] | Potency [6] | Potency [7]

CCCCCCOC(=O)C(C)CC (centres undefined)
inactive: Potency [2] | outcome [9] | Potency [3] | Potency [8] | outcome [4] | Potency [6] | Potency [7]

CCCCCCC1CCCC(=O)O1 (centres undefined)
inactive: Potency [1] | Potency [3] | outcome [4] | Potency [5] | Potency [6]

CCCCC/C=C\C/C=C\CCCCCCCC(=O)O
active: Potency [2] 43.3 µM
inactive: Potency [1] | Potency [8] | Potency [5] | Potency [6]

C=CC(=O)OCCOC(=O)C=C
active: Potency [8] 61.1 µM
inactive: Potency [2] | outcome [9] | Potency [3] | outcome [4] | Potency [5] | Potency [6] | Potency [7]

CCCCNS(=O)(=O)c1ccc(C)cc1
inactive: Potency [1] | Potency [2] | Potency [3] | Potency [8] | Potency [6] | Potency [7]

Cc1ccc(O)c(N)c1
inactive: Potency [1] | Potency [8] | outcome [4]
active: Potency [2] 24.4 µM

Cc1cc(-n2nc3ccc(Cl)cc3n2)c(O)c(C(C)(C)C)c1
inactive: Potency [1] | Potency [3] | outcome [4] | Potency [5] | Potency [7]

CN(C)C(=O)COC(=O)Cc1ccc(OC(=O)c2ccc(N=C(N)N)cc2)cc1
inactive: Potency [1] | Potency [2] | Potency [3] | outcome [4] | Potency [5] | Potency [6] | Potency [7]

CCOc1ccc2ccccc2c1C(=O)N[C@@H]1C(=O)N2[C@@H]1SC(C)(C)[C@@H]2C(=O)O
inactive: Potency [1] | outcome [9] | Potency [3] | Potency [8] | outcome [4] | Potency [5] | Potency [6] | Potency [7]

CCN(CCN)c1cccc(C)c1
inactive: Potency [1] | Potency [8] | Potency [5] | Potency [6] | Potency [7]

O=C1CCc2ccc(OCCCCN3CCN(c4cccc(Cl)c4Cl)CC3)cc2N1
active: Potency [1] 26.6 µM | Potency [2] 10.6 µM | Potency [3] 33.5 µM | Potency [6] 29.8 µM
inactive: outcome [4] | Potency [5]

Cc1nc2n(c(=O)c1CCN1CCC(c3noc4cc(F)ccc34)CC1)CCCC2
inactive: Potency [1] | Potency [3] | Potency [8] | outcome [4] | Potency [6] | Potency [7]

CN1CCN2c3ccccc3Cc3ccccc3C2C1 (centres undefined)
inactive: Potency [1] | outcome [9] | Potency [8] | outcome [4] | Potency [7]

C#C[C@]1(OC(C)=O)CC[C@H]2[C@@H]3CCC4=C/C(=N/O)CC[C@@H]4[C@H]3CC[C@@]21CC
inactive: Potency [1] | outcome [4] | Potency [6]
active: Potency [8] 2.11 µM | Potency [5] 0.422 µM

C[C@@H](O)[C@H](N)C(=O)O
inactive: activity change, negative = cytotoxicity [1] -0.428% [at 19 µM] | activity change, negative = cytotoxicity [3] 0.119% [at 19 µM] | activity change, negative = cytotoxicity [6] 2.14% [at 19 µM] | activation [7] 0.125% [at 19 µM]

NC(=S)NC(N)=S
inactive: Potency [1] | outcome [9] | Potency [3] | Potency [8] | outcome [4] | Potency [6] | Potency [7]

CCCCN(CCCC)CC(O)c1cc(Cl)cc2c1-c1ccc(Cl)cc1/C2=C/c1ccc(Cl)cc1 (centres undefined)
active: Potency [2] 29.8 µM
inactive: Potency [1] | Potency [8] | outcome [4] | Potency [7]
